These results are taken from PubChem BioAssay (NCI).

Each structure is given as a SMILES string. Compounds without any hit were thinned out: in the full panel of roughly 79,000, 15% have a hit. A number with no mark means an inactive call. The source made the active and inactive calls. Rule as the data show it: active = growth inhibition above about 70%; inactive = the rest.

The nature of assay [1]: NCI Yeast Anticancer Drug Screen. Data for the rad50 strain (AID 155).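 Also: 0% = growth of vehicle-only cultures of the same strain.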 The following applies: S. cerevisiae rad50 strain growth inhibition, active compounds read high. In outline: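 Growth of the mutant yeast was measured after compound exposure and referenced to vehicle-treated cultures.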
Assay [2] is described as follows: NCI Yeast Anticancer Drug Screen. Data for the mec2-1 strain (AID 157). The following applies: S. cerevisiae mec2-1 strain, active compounds read high. In outline:
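Compounds were applied to mec2-1 yeast cells. Their growth was then compared with that of vehicle-treated cultures to give growth inhibition.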

A short description of assay [3]: NCI Yeast Anticancer Drug Screen. Data for the sgs1 mgt1 strain (AID 161).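 Also: 0% = growth of cultures given vehicle only.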 The following applies: S. cerevisiae sgs1 mgt1 strain, active compounds read high. In outline:
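Percent growth inhibition was derived by comparing compound-exposed mutant yeast with vehicle-exposed cultures. The strain carries alterations in DNA damage repair.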

The nature of assay [4]: NCI Yeast Anticancer Drug Screen. Data for the cln2 rad14 strain (AID 165).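 Also: 0% = growth equal to vehicle treated cultures.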 The following applies: S. cerevisiae cln2 rad14 strain, active compounds read high. An outline of the steps:
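Strain: cln2 rad14 yeast, altered in cell cycle control and DNA damage repair. Read-out: growth inhibition vs vehicle.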

Assay [5] in a line: NCI Yeast Anticancer Drug Screen. Data for the bub3 strain (AID 167). The settings on record: S. cerevisiae bub3 mutant strain, active compounds read high. An outline of the steps:
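Whole-cell yeast assay. The mutant strain was incubated with compounds, and growth inhibition was determined by comparison with vehicle-treated cells.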

Assay [6] in a line: NCI Yeast Anticancer Drug Screen. Data for the mlh1 rad18 strain (AID 175). The following applies: S. cerevisiae mlh1 rad18 strain growth inhibition, active compounds read high. In outline: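 A repair-deficient yeast strain is exposed to test compound, and growth is scored relative to vehicle-treated controls.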
Setting [7] is: at 5.0 µM (retest, dose inferred, filed as 0.5).
Setting [8] is: at 50.0 µM (retest, dose inferred, filed as 5.0).

Turning to `O=C(O)Cc1cc(I)c(Oc2ccc(O)c(I)c2)c(I)c1`, the growth inhibition was -6% in assay [1] (setting [7]); 92% (active) in assay [1] (setting [8]); 89.8% (active) in assay [1] (at 50.0 µM); 0% in assay [2] (setting [7]); 98% (active) in assay [2] (setting [8]); 92.2% (active) in assay [2] (at 50.0 µM). For the same molecule, the growth inhibition in assay [3] (setting [7]) was 7%; in assay [3] (setting [8]), 93% (active); in assay [3] (at 50.0 µM) it was 91% (active); in assay [4] (setting [7]), 29%; in assay [4] (setting [8]), 97% (active); in assay [4] (at 50.0 µM) it was 89.3% (active). Further, the growth inhibition was 22% in assay [5] (setting [7]); 98% (active) in assay [5] (setting [8]); 91.7% (active) in assay [5] (at 50.0 µM); 20% in assay [6] (setting [7]); 97% (active) in assay [6] (setting [8]); 89.7% (active) in assay [6] (at 50.0 µM).

For the molecule `COC1/C=C\C=C(/C)C(=O)Nc2cc3nc4cc(Br)ccc4oc-3c(c2=O)CC(C)CC(OC)C(O)C(C)/C=C(\C)C1OC(N)=O` (centres undefined), the growth inhibition in assay [1] (setting [7]) is 54%; in assay [1] (setting [8]), 95% (active); in assay [1] (at 50.0 µM), 90.2% (active); in assay [2] (setting [7]), 81% (active); in assay [2] (setting [8]), 96% (active); in assay [2] (at 50.0 µM), 92% (active). For the same molecule, the growth inhibition in assay [3] (setting [7]) was 46%; in assay [3] (setting [8]), 94% (active); in assay [3] (at 50.0 µM) it was 89.9% (active); in assay [4] (setting [7]), 50%; in assay [4] (setting [8]), 96% (active); in assay [4] (at 50.0 µM), 83.2% (active). Besides, the growth inhibition in assay [6] (setting [7]) was 81% (active); in assay [6] (setting [8]) it was 95% (active); in assay [6] (at 50.0 µM), 89.4% (active).

With `CCN(CC)C(=O)CCCC1CCCCC1`, the growth inhibition is 1% in assay [1] (setting [7]); 23% in assay [1] (setting [8]); 45.6% in assay [1] (at 50.0 µM); -3% in assay [2] (setting [7]); 4% in assay [2] (setting [8]); 13.2% in assay [2] (at 50.0 µM). Also, the growth inhibition was 0% in assay [3] (setting [7]); 20% in assay [3] (setting [8]); 66.5% in assay [3] (at 50.0 µM); 6% in assay [5] (setting [7]); 25% in assay [5] (setting [8]); 44% in assay [5] (at 50.0 µM). Further, the growth inhibition is 1% in assay [6] (setting [7]), 7% in assay [6] (setting [8]) and 26.9% in assay [6] (at 50.0 µM).

Consider `CCOC(=O)c1c(C)c2c(n1C)CCc1sc(N)nc1-2`, for which the growth inhibition is 14% in assay [1] (setting [7]); 66% in assay [1] (setting [8]); 96% (active) in assay [1] (at 50.0 µM); 7% in assay [2] (setting [7]); 58% in assay [2] (setting [8]); 96.8% (active) in assay [2] (at 50.0 µM). In addition, the growth inhibition in assay [3] (setting [7]) was 5%; in assay [3] (setting [8]), 65%; in assay [3] (at 50.0 µM), 98.3% (active); in assay [5] (setting [7]) it was 2%; in assay [5] (setting [8]), 80% (active); in assay [5] (at 50.0 µM), 96.7% (active). The growth inhibition in assay [6] (setting [7]) was -1%; in assay [6] (setting [8]), 58%; in assay [6] (at 50.0 µM), 90.2% (active).

For the molecule `Cc1ccc(C(=O)CCCN2CCOCC2)c(C)c1`, the growth inhibition was 13% in assay [1] (setting [7]); 46% in assay [1] (setting [8]); 77.5% (active) in assay [1] (at 50.0 µM); 5% in assay [2] (setting [7]); 30% in assay [2] (setting [8]); 38.8% in assay [2] (at 50.0 µM). Also, the growth inhibition in assay [3] (setting [7]) is 27%; in assay [3] (setting [8]), 57%; in assay [3] (at 50.0 µM), 58.8%; in assay [4] (setting [7]), 29%; in assay [4] (setting [8]) it was 63%; in assay [4] (at 50.0 µM), 50.5%. The growth inhibition in assay [6] (setting [7]) is 5%; in assay [6] (setting [8]), 43%; in assay [6] (at 50.0 µM), 72.8% (active).

As for `COc1ccc(Nc2nc3ccccc3s2)cc1`, the growth inhibition was 1% in assay [1] (setting [7]); 15% in assay [1] (setting [8]); 21% in assay [1] (at 50.0 µM); -3% in assay [2] (setting [7]); 0% in assay [2] (setting [8]); 35.4% in assay [2] (at 50.0 µM). For the same molecule, the growth inhibition in assay [3] (setting [7]) is 0%; in assay [3] (setting [8]), 35%; in assay [3] (at 50.0 µM), 38.3%; in assay [5] (setting [7]) it was 5%; in assay [5] (setting [8]) it was 42%; in assay [5] (at 50.0 µM) it was 85.8% (active). Also, the growth inhibition in assay [6] (setting [7]) is 10%; in assay [6] (setting [8]), 15%; in assay [6] (at 50.0 µM), 58.7%.

Consider `O=C(O)/C(Cl)=C(\Cl)C(=O)Nc1c(Cl)cccc1Cl`, for which the growth inhibition was -9% in assay [1] (setting [7]); 7% in assay [1] (setting [8]); 19.1% in assay [1] (at 50.0 µM); -3% in assay [2] (setting [7]); -7% in assay [2] (setting [8]); 51.1% in assay [2] (at 50.0 µM). Besides, the growth inhibition is -13% in assay [3] (setting [7]); 6% in assay [3] (setting [8]); 38.2% in assay [3] (at 50.0 µM); 1% in assay [4] (setting [7]); 5% in assay [4] (setting [8]); 36.4% in assay [4] (at 50.0 µM). For the same molecule, the growth inhibition is 19% in assay [6] (setting [7]), 2% in assay [6] (setting [8]) and 16.1% in assay [6] (at 50.0 µM).

With `CCCCCCCNC1CCCc2cc(OC)ccc21` (centres undefined), the growth inhibition in assay [1] (setting [7]) is 40%; in assay [1] (setting [8]), 56%; in assay [1] (at 50.0 µM), 85.5% (active); in assay [2] (setting [7]) it was 22%; in assay [2] (setting [8]) it was 31%; in assay [2] (at 50.0 µM), 70.5% (active). The growth inhibition in assay [3] (setting [7]) was 28%; in assay [3] (setting [8]) it was 64%; in assay [3] (at 50.0 µM) it was 84.2% (active); in assay [4] (setting [7]), 28%; in assay [4] (setting [8]), 54%; in assay [4] (at 50.0 µM), 72.5% (active). In addition, the growth inhibition is 21% in assay [5] (setting [7]); 35% in assay [5] (setting [8]); 69.8% in assay [5] (at 50.0 µM); 20% in assay [6] (setting [7]); 60% in assay [6] (setting [8]); 71.2% (active) in assay [6] (at 50.0 µM).

`Cc1[nH]c2ccccc2c1C(C)CC(O)c1ccccc1` (centres undefined): the growth inhibition in assay [1] (setting [7]) is 5%; in assay [1] (setting [8]), 68%; in assay [1] (at 50.0 µM), 95% (active); in assay [2] (setting [7]), -4%; in assay [2] (setting [8]), 73% (active); in assay [2] (at 50.0 µM), 85.5% (active). For the same molecule, the growth inhibition in assay [3] (setting [7]) is 2%; in assay [3] (setting [8]), 62%; in assay [3] (at 50.0 µM), 90.2% (active); in assay [4] (setting [7]) it was 11%; in assay [4] (setting [8]), 29%; in assay [4] (at 50.0 µM), 95.8% (active). Further, the growth inhibition in assay [5] (setting [7]) was 3%; in assay [5] (setting [8]), 67%; in assay [5] (at 50.0 µM), 88.7% (active); in assay [6] (setting [7]), 8%; in assay [6] (setting [8]) it was 88% (active); in assay [6] (at 50.0 µM), 95.2% (active).

With `CCOc1cc2c(cc1O)CC[C@@H]1[C@@H]2CC[C@]2(C)[C@@H](O)CC[C@@H]12`, the growth inhibition in assay [1] (setting [7]) is 33%; in assay [1] (setting [8]), 39%; in assay [1] (at 50.0 µM), 41%; in assay [2] (setting [7]), 13%; in assay [2] (setting [8]), 33%; in assay [2] (at 50.0 µM) it was -10.4%. The growth inhibition in assay [3] (setting [7]) is 13%; in assay [3] (setting [8]) it was 34%; in assay [3] (at 50.0 µM) it was 46.8%; in assay [4] (setting [7]) it was 12%; in assay [4] (setting [8]) it was 30%; in assay [4] (at 50.0 µM), 33.4%. For the same molecule, the growth inhibition in assay [6] (setting [7]) was 27%; in assay [6] (setting [8]), 42%; in assay [6] (at 50.0 µM) it was 40.8%.
